Platelet DG rel: modulates dense granule release in human platelets; inhibition, %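 (compounds screened at 7.5 µM in platelet-rich plasma)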; hit rate 0.22% among 300,000; human platelet-rich plasma, SFLLRN dense granule ATP release, luminescence;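 active means mean replicate score, as percent of positive control, at or above 50; inconclusive means mean below 50 but at least one replicate at or above 50; inactive means mean and every replicate below 50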
WT yeast gro inh: growth inhibition of WT yeast, mitochondrial fusion screen; mitochondrial fusion phenotypic screen, WT strain; inhibition, % at 10 µM; hit rate 2.1% among 190,000; AID 1362; in the data active means inhibition above about 58%; tested in S. cerevisiae
SKKanGAS inh: inhibitors of SKKanGAS S. pyogenes growth in kanamycin (SK-promoter or general growth effect); BacTiter-Glo, 6 h; inhibition, % at 7.5 µM; hit rate 1.3% among 300,000; AID 1662;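 active means mean replicate score, as percent of positive control median, at least 50; inconclusive means mean below 50 but one replicate at or above 50; inactive means mean and every replicate below 50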;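 further: strain carries kanamycin resistance gene driven by streptokinase promoter and grows in 40 µg/ml kanamycin; loss of luminescence reflects streptokinase promoter inhibition or plain growth inhibition; 0% = median of DMSO wells and 100% = positive control at its reference dose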
Rtt109 HAT inh: blocks Candida albicans Rtt109/Vps75 acetyltransferase activity. Q5AAJ8. purified Rtt109/Vps75, ThioGlo CoA-SH fluorescence, 4 h. inhibition, % at 34.9 µM. hit rate 0.16% among 330,000. AID 540336;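 active means inhibition of at least 50% in every replicate; inconclusive means best replicate reaches 50% inhibition but some replicates fall short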
Target sequence (Q5AAJ8 whole entry, looked up): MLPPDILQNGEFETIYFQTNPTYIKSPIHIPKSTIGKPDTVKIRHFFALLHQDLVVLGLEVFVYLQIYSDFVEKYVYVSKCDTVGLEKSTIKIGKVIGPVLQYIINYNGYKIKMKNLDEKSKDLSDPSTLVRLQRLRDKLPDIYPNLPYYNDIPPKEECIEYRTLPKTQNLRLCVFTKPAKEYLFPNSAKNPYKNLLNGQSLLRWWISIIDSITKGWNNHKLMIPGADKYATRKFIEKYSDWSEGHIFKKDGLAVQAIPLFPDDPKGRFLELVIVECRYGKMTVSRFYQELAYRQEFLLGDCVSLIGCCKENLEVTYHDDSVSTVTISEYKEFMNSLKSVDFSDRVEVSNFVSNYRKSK
TPT1 inh: blocks Candida albicans tRNA 2'-phosphotransferase; recombinant caTPT1, FP RNA substrate dephosphorylation; inhibition, % at 5 µM; hit rate 0.81% among 300,000; AID 1962;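 active means inhibition above the mean of all tested compounds plus 3 SD, set per screening campaign, cut at about 24% in these data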;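 further: plate controls were DMSO alone for no effect and ferristatin control at 100 nM for full effect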
PHOSPHO1 block: PHOSPHO1 (human) inhibition; inhibition, % at 13.3 µM; hit rate 1.1% among 290,000; recombinant PHOSPHO1, absorbance phosphatase assay; Q8TCT1; AID 1565; in the data active means inhibition above about 60%
Target sequence (Q8TCT1 whole entry, looked up): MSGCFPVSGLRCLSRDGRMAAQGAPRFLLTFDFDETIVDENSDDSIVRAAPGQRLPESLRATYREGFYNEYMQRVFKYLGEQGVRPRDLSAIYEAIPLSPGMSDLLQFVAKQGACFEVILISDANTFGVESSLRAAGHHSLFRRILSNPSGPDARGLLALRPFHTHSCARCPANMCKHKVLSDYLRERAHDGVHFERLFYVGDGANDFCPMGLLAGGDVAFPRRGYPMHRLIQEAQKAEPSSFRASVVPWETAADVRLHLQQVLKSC
Active calls of the source: *; ? = inconclusive; nt = no result shown. Only some compounds are listed: those with a hit (about 3.9% of all), similar ones and a draw of the others.

SMILES | Platelet DG rel | WT yeast gro inh | SKKanGAS inh | Rtt109 HAT inh | TPT1 inh | PHOSPHO1 block
O=C(NCC1CCCN(C(=O)Cc2ccccc2Cl)C1)c1ccc(F)cc1 (stereo not drawn) | -2 | nt | 8 | 8 | 3 | 17
N#C/C(C(N)=O)=c1/ccc2c(c1)N1C3=C(CCCC3)CC3CCCCC31N=2 (stereo not drawn) | 3 | 30 | 11 | 5 | -8 | 6
COc1ccc(CNC(=O)CCn2nc(C)c3c(C)n(-c4ccccc4)nc3c2=O)c(OC)c1 | -1 | nt | -5 | -7 | -2 | 16
Nc1ccccc1-c1nnc(SCC(=O)Nc2ccccc2OC(F)F)[nH]c1=O | nt | nt | nt | 5 | nt | nt
COc1ccc(S(=O)(=O)N2CCCCCC2)cc1C(=O)N(CC(C)C)C1CCS(=O)(=O)C1 (stereo not drawn) | 5 | nt | 7 | 3 | 1 | nt
Cc1ccc(-c2ccc(/C=N/NC(N)=S)o2)cc1 | 20 | nt | -15 | 6 | 4 | -98
O=C(Nc1ccccc1Sc1ccccc1)c1ccc(F)cc1 | 0 | 78* | 13 | -8 | 2 | -19
COCCn1c(=S)[nH]c2cc(C(=O)N3CCc4ccccc43)ccc2c1=O | 12 | 76* | 2 | 3 | 1 | 25
CCOc1ccc(C(=O)NC(=S)Nc2ccc(NC(=O)CC)cc2)cc1[N+](=O)[O-] | 2 | -1 | 53* | 1 | 1 | -10
CCOC(=O)c1cc([N+](=O)[O-])c([N+](=O)[O-])cc1NC(C)=O | 31 | 76* | -1 | 5 | -1 | -5
O=[N+]([O-])c1cccnc1N1CCCCC1 | -1 | 6 | -1 | 5 | 0 | 32
CCOC(=O)C1=NN(c2ccccc2)C2(S1)SC(C(C)=O)=C(C)N2c1ccccc1 (stereo not drawn) | -1 | 72* | 11 | -7 | 0 | 19
CCOc1ccc(S(=O)(=O)N2CCCC(C(=O)NCc3cccnc3)C2)cc1Cl (stereo not drawn) | 10 | nt | -4 | -1 | 3 | 23
C/C(CC(=O)NCc1ccco1)=N\NC(=O)Cc1cccc2ccccc12 | -3 | 13 | -6 | 4 | 2 | 2
CC1CC(C)CN(S(=O)(=O)c2ccc(C(=O)Nc3nnc(-c4cccs4)o3)cc2)C1 (stereo not drawn) | nt | 54 | 82* | -5 | -3 | 6
Cc1ccc(CNC(=O)CCC(=O)Nc2nnc(C(C)C)s2)cc1 | 2 | nt | 12 | -10 | -1 | 24
CCCCN(CCCC)C1=Nc2ccccc2N/C1=C(/C#N)C(=O)OCC | 4 | 68* | 72* | -15 | 3 | 15
Cc1ccc(S(=O)(=O)N2CCCCC2)cc1NC(=O)COC(=O)c1cccn1C | nt | nt | nt | -8 | nt | nt
COc1cccc(C(C(=O)NC(C)(C)C)N(CCc2ccccc2)C(=O)CCC(=O)Nc2cc(C)on2)c1OC (stereo not drawn) | -15 | nt | 3 | 26 | -2 | 36
CN(CC(=O)Nc1ccc(F)cc1)C(=O)C1CCCC1 | nt | nt | nt | -1 | nt | nt
COCCn1c(C)cc(C(=O)COC(=O)C2CC(=O)N(CCc3ccc(OC)c(OC)c3)C2)c1C (stereo not drawn) | nt | nt | -3 | 2 | 1 | nt
Cc1ccc(Sc2c(C)nn(C(=O)C3CC3)c2C)cc1 | -1 | 85* | 16 | -2 | -1 | -14
Cc1ccc2c(N)c(C#N)sc2n1 | 6 | 87* | 1 | 2 | 7 | 5
Cc1cccc(N2CCN(CC(=O)Nc3ccc(S(=O)(=O)N4CCOCC4)cc3)CC2)c1C | -15 | nt | 6 | 5 | -1 | 18
Cc1nn(C(C)C(=O)N2CCCC2)c(=O)c2nn(-c3ccccc3)c(C)c12 (stereo not drawn) | 2 | nt | 0 | 8 | 0 | 33
SMILES | Platelet DG rel | WT yeast gro inh | SKKanGAS inh | Rtt109 HAT inh | TPT1 inh | PHOSPHO1 block
CCC(=O)NC(c1cc(Cl)c2cccnc2c1O)C1CC1 (stereo not drawn) | nt | nt | nt | 16 | nt | nt
COc1ccc(C(C)NC(=O)c2ccncc2)cc1OC (stereo not drawn) | -10 | nt | 14 | 2 | 0 | 31
O=C(O)C(Cc1ccccc1)N1C(=O)/C(=C/c2cccs2)SC1=S (stereo not drawn) | nt | -9 | nt | 56* | nt | 37
CCOC(=O)N1CCN(C(=O)c2cc3n(n2)C(C(F)(F)F)CC(c2ccc4c(c2)OCO4)N3)CC1 (stereo not drawn) | 7 | nt | 54* | 3 | 0 | 28
CCOc1ccc(NC(=O)C(=O)NCc2ccncc2)cc1 | 10 | -1 | -4 | -9 | 1 | 68*
N/C(=N\NC(=O)c1cccs1)c1cc2ccccc2oc1=O | 5 | 12 | 2 | nt | 1 | 2
CCN(CC)c1ccc(NC(=O)Nc2cccc3ccccc23)cc1 | -1 | nt | 2 | 7 | -3 | nt
O=C(NNC(=S)NC(=O)c1ccccc1)c1cccc([N+](=O)[O-])c1 | -1 | nt | ? | -5 | -4 | -12
O=C(COC(=O)CCC1CCCC1)Nc1ccccc1Sc1ccccc1 | 0 | 9 | 80* | -5 | -2 | -6
Cc1cc(N2CCN(C(=O)c3ccco3)CC2)n2nc(C)c(-c3ccc(Cl)cc3)c2n1 | nt | nt | nt | nt | nt | -4
CCn1c(CN(C)c2ccccc2)nc2ccccc21 | 0 | nt | 8 | 6 | 0 | nt
O=C(NCc1ccncc1)c1ccc(Cn2cc(C(F)(F)F)ccc2=O)cc1 | 6 | 6 | -4 | -5 | -2 | 60*
c1ccc(CN=C(NCc2ccccc2)NCc2ccccc2)cc1 | nt | nt | nt | 5 | nt | nt
N/C(=N\O)c1cn(Cc2ccccc2Cl)c2ccccc12 | 6 | nt | -1 | -7 | 0 | 27
COc1cccc(C(=O)N/N=C(/c2ccccc2)c2ccccn2)c1 | 11 | 66* | 56* | -4 | 0 | 16
Cc1ccc(NC(=O)Nc2nc3ccccc3s2)cc1NC(=O)Nc1nc2ccccc2s1 | -14 | nt | 76* | -3 | -1 | 16
C/C(=N\OCC(=O)OCC(=O)N(C)c1ccccc1)c1ccc2c(c1)OCO2 | nt | nt | nt | 2 | nt | nt
C=C1Cn2c(nnc2-c2ccc(Cl)cc2)S1 | -1 | -4 | -3 | -11 | 0 | 70*
CCN(CC)c1ccc(NC(=O)c2c(C)noc2C)cc1 | 15 | nt | ? | -8 | 2 | -50
CCC(=O)Nc1c2c(nn1-c1ccc(C)cc1C)CSC2 | -2 | 3 | 6 | 1 | -2 | 86*
CCCCNC(=O)Nc1nc(SCC(=O)OCC)n[nH]1 | -4 | 7 | -4 | nt | 0 | 30
O=c1oc(Nc2cccc(F)c2)nc2ccccc12 | -10 | 78* | 12 | -12 | -5 | 19
CSc1ncccc1C(=O)NNc1cc(Cl)ccc1Cl | 0 | nt | 0 | 0 | -3 | nt
COc1ccc(C(=O)NC(=S)NNC(=O)[C@H]2C[C@@H]2c2ccccc2)cc1OC | 5 | nt | 102* | 7 | 0 | -10
CC1CCCC(NC(=O)COC(=O)COc2ccc(C#N)cc2)C1C (stereo not drawn) | nt | nt | nt | 4 | nt | nt
CC(C)(C)N/N=C1\CC(c2ccccc2)Oc2ccccc21 (stereo not drawn) | 5 | 62* | 73* | 6 | -1 | -4
Cc1ccccc1N1CCN(C(=O)c2ccc(Oc3ccc(C(F)(F)F)cn3)cc2)CC1 | 15 | 75* | 6 | 5 | 1 | -30
Cc1ccc(C(=O)Nc2nnc(S(=O)(=O)N3CCN(c4ccc(F)cc4)CC3)s2)cc1 | 12 | nt | 54* | 4 | -3 | 33

Screens as filed in PubChem BioAssay.
